Cav3 T inh: human Cav3.2 channel inhibition, primary screen | O95180 | Cav3.2-expressing cells, Fluo-4 calcium fluorescence FDSS; hits give low values | B-score at 10 µM | actives 4% (n = 100,000);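 active = single-dose well whose peak fluorescence ratio is a statistical outlier from its plate by either plate-standardised score or position-corrected B-score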
SDO1 yeast rescue: compounds rescuing growth of sdo1-depleted yeast, bone marrow failure model; S. cerevisiae sdo1-depleted JHY4D growth rescue, OD600 30 h; hits give high values; pdr5 snq2 efflux-pump mutant strain; actives 0.21% (n = 140,000); z-score at 10 µM;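 active = z-score above 3 at both the 24 hr and the 30 hr optical density reads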;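 note: z-score against mean and SD of all compound wells on the same plate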
PLK1 inh: inhibitors of human PLK1 kinase | AID 619 | P53350 | actives 0.53% (n = 97,000) | inhibition, % at 10 µM | recombinant PLK1 kinase, TR-FRET peptide phosphorylation;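 active = inhibition of 50% or more in the single-concentration screen; inactive = inhibition below 50%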;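 note: 0% = DMSO max control and 100% = H-89 dihydrochloride min control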
DAT uptake mod: modulates human dopamine transporter uptake under cocaine; Q01959; LLC-PK1 hDAT cells, [14C]-dopamine uptake with cocaine IC80; actives deviate in either direction; B-score at 10 µM; actives 1.3% (n = 110,000);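 active = Z score or B-score, a plate-position-corrected score, falls beyond the plate's 99.7% confidence bounds, in either direction; inactive = both scores lie inside the 99.7% bounds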;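 note: scored against the spread of the other compound wells on the same plate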
Plk1 PBD FP: blocks phosphopeptide binding to human Plk1 polo box domain; P53350; Plk1 PBD phosphopeptide binding, fluorescence polarization; inhibition, %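 (tested at about 20 µM)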; actives 0.13% (n = 97,000); AID 693; in the data active = inhibition above about 34%, passing the limit was not always enough
PTK2B oligo ant: Pyk2 (human) oligomerization antagonism; Q14289; Q293 cells, Pyk2 FERM NanoBiT luminescence; hits give low values; z-score (the deposit names both 25 µM and 10 µM); actives 0.83% (n = 99,000); AID 1347419;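 active = Z-score of -3 or lower, scaled per plate to the spread of control and sample wells; inactive = z-score above -3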;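 note: negative z-score means lost luminescence so less FERM oligomerization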
Target sequence (Q14289 whole entry, looked up): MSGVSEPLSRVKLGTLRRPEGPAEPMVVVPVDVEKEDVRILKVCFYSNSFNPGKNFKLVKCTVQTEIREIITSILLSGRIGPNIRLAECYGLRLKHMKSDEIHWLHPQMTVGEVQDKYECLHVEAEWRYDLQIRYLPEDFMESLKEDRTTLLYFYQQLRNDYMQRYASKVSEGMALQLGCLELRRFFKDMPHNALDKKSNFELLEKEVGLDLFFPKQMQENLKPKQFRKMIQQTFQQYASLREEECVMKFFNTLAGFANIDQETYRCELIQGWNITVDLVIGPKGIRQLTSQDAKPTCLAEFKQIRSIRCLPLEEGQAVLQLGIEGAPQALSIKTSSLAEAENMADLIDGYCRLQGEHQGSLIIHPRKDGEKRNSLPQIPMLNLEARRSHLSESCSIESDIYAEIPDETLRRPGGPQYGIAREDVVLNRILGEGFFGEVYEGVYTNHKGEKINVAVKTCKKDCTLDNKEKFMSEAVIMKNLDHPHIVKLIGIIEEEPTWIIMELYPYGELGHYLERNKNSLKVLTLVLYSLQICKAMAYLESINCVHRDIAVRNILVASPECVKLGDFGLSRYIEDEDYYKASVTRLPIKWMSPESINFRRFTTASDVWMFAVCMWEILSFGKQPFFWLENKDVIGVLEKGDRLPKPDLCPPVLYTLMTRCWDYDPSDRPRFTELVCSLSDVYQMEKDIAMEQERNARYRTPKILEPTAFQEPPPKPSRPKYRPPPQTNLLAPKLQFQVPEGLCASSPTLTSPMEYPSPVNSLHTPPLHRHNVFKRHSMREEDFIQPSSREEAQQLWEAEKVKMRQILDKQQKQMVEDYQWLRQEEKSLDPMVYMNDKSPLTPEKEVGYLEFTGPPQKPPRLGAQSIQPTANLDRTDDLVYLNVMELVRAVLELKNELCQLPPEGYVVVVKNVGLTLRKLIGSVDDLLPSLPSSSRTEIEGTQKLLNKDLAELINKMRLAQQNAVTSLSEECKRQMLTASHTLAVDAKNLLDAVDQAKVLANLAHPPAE
PLK1 confirm: PLK1 (human) kinase inhibition, confirmed; shares compounds with PLK1 inh; recombinant PLK1 kinase, TR-FRET peptide phosphorylation; inhibition, % at 10 µM; actives 20% (n = 210); AID 744;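 active = inhibition at or above 50% in each of two repeat confirmation tests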;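 note: 0% = DMSO max control and 100% = H-89 kinase-blocked min control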
Plk1 interf: Plk1 assay compound interference counter-screen hit. inhibition (interference), % at 10 µM. 210 tested, under 10 active. Plk1 TR-FRET assay interference, compound added post-reaction. shares compounds with PLK1 inh;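 active = both duplicate runs show 50% or greater inhibition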;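 note: 0% = DMSO max control and 100% = H-89 min control inhibited reaction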
The depositor's hits bear a star; nt = not tested or not shown. Sampled rows, rich in hits. Any-hit rate of the full collection: about 4.7%.

SMILES	Cav3 T inh	SDO1 yeast rescue	PLK1 inh	DAT uptake mod	Plk1 PBD FP	PTK2B oligo ant	PLK1 confirm	Plk1 interf
CC(C)Cc1nc(NCCN2CCOCC2)c(C#N)c2c1COC(C)(C)C2	-0.0021	-2.2	-2.9	0.29	-15.1	-1.39	nt	nt
CC(=O)/C(=N\Nc1ccc(C)cc1)Sc1nncn1C	nt	0.35	nt	nt	nt	nt	nt	nt
COc1ccc(OC)c(C(c2nnnn2Cc2ccccc2)N2CCN(C3CCCCC3)CC2)c1 (stereo not given)	-2.91	0.05	nt	0.189	nt	0.74	nt	nt
O=C(O)CCc1ccc(-c2cccs2)n1-c1ccc(C(=O)O)cc1	1.41	0.42	95.9*	0.268	-24.5	nt	0.8	-45.7
C=CCn1c(N2CCCCCC2)nc2c1c(=O)n(C)c(=O)n2C	1.13	0.01	-2.6	-0.51	-13.6	0.48	nt	nt
O=C(Cc1cccs1)N1CCC(c2nc3c(nnn3Cc3ccc(F)cc3)c(=O)[nH]2)CC1	0.303	0.5	-11.8	1.83	-27.3	0.11	nt	nt
CC1CCN(c2ncnc3c2cnn3-c2ccccc2)CC1	nt	-1.26	74.7*	-1.05	-50.5	nt	-3.8	-53.8
Nc1nc2ccc([N+](=O)[O-])c(N)c2s1	0.459	0.63	75.8*	-0.0414	14.5	-0.02	75.0*	-45.9
COc1ccc(CNC(=O)c2sc3nc4c(c(C(F)(F)F)c3c2N)CCC4)cc1	nt	-0.58	nt	nt	nt	nt	nt	nt
CCn1c(SCc2ccc(C(=O)OC)o2)nnc1-c1c[nH]c2ccccc12	0.168	0.3	72.7*	0.63	22.6	nt	-8.5	-59.5
CC(=O)N1CCN(c2ccc(NCc3ccc(C)s3)cc2)CC1	0.403	0.02	77.3*	-0.568	-8.9	nt	-0.5	-58.5
CCCCCc1nnc(NC(=O)Cn2cnc3ccccc3c2=O)s1	nt	0.52	nt	nt	nt	nt	nt	nt
CCOC(=O)N1CCN(C(=O)CNS(=O)(=O)c2cccs2)CC1	-0.255	0.01	1.9	-0.355	21.0	0.75	nt	nt
COc1ccccc1Nc1nc(N)nc(CN2CCOCC2)n1	0.0818	0.55	72.2*	0.311	23.4	nt	-8.2	-51.8
COc1cccc(NC(=O)CN(c2cccc(C(F)(F)F)c2)S(C)(=O)=O)c1	nt	0.33	nt	0.189	nt	-0.32	nt	nt
Cn1c(SCc2cccnc2)nnc1-c1c[nH]c2ccccc12	1.29	0.03	74.1*	-1.28	5.7	nt	-6.1	-46.6
Cc1cccc(NC(=S)NCCC(c2ccccc2)c2ccccc2)c1	nt	0.33	nt	nt	nt	nt	nt	nt
CC(=O)N1CCc2cc(C(=O)CN3CCN(C(=O)c4ccco4)CC3)ccc21	-0.155	0.52	70.5*	-0.651	-9.3	nt	-9.3	-50.4
CCOCCn1c(CN(Cc2ccccc2)Cc2ccccc2)nc2c1c(=O)n(C)c(=O)n2C	-2.48	-0.59	72.0*	-1.94	19.8	nt	-5.4	-53.7
CCCCCCCCCCSc1n[nH]c(NC(C)=O)n1	-2.35	1.45	0.4	-0.633	8.7	1.4	nt	nt
NC(=O)c1ccc(C(F)(F)F)n(Cc2cccc(Cl)c2)c1=O	-2.82	-1.93	75.5*	0.125	24.1	-0.36	62.1*	-56.0
CCN(CC)S(=O)(=O)c1ccc(C(=O)OCCN2C(=O)CCC2=O)cc1	0.581	1.43	74.3*	nt	-10.2	nt	-9.7	-47.9
Cc1oc2ncnc(N)c2c1C	0.575	1.37	76.1*	1.09	-42.9	0.09	68.2*	-51.6
CCN(C(=O)CN1CCOCC1)C1(C)C(=O)c2ccccc2C1=O	nt	0.55	nt	nt	nt	nt	nt	nt
CCOC(=O)c1ccc(NC(=S)NCCCN2CCCCC2)cc1	-0.15	-0.25	112.7*	2.05	-17.4	0.72	-2.7	-48.8
SMILES	Cav3 T inh	SDO1 yeast rescue	PLK1 inh	DAT uptake mod	Plk1 PBD FP	PTK2B oligo ant	PLK1 confirm	Plk1 interf
O=C(Nc1ccc(Cl)cc1)N1CCN(c2ccccc2)CC1	-2.4	-0.66	-10.3	-0.535	-11.7	0.46	nt	nt
O=C1N=C(N2CCCC2)CN1c1ccccc1	nt	0.02	nt	nt	nt	nt	nt	nt
COc1cc(-c2nnc(COC(=O)c3c4c(nc5ccccc35)CCCC4)o2)cc(OC)c1OC	0.942	-0.55	-17.1	0.252	-19.1	nt	nt	nt
CCOC(=O)C1CCN(c2ncnc3c2cnn3-c2ccccc2)CC1	-0.252	-0.71	-12.6	1.05	2.2	-0.2	nt	nt
CCCCCCCCCCCCOC1OC(CO)C(O)C(O)C1NC(C)=O (stereo not given)	nt	-0.58	nt	nt	nt	0.39	nt	nt
Cc1c(-c2ccccc2)oc2c(C(=O)N3CCN(c4ccccc4F)CC3)cccc2c1=O	nt	-0.17	nt	nt	nt	-0.98	nt	nt
